G9a inh – G9a (human) methyltransferase inhibition; Potency, µM (highest dose often 102 µM), actives largely listed as inhibitors; AID 504332; Q96KQ7; G9a H3K9 monomethylation, AlphaScreen, 2 h; actives 8.8% (n = 350,000); note: nearly all actives have a fitted effect of over 75% in size
Target sequence (Q96KQ7 913-1193 limits assumed): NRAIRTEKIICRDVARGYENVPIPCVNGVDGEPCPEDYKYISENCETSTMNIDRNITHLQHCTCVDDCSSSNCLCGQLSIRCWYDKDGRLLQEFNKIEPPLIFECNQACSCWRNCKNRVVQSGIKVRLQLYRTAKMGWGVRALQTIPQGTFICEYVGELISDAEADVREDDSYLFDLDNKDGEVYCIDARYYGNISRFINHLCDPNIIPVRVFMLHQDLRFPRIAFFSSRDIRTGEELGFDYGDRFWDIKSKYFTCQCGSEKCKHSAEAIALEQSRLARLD
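Chemiluminescent proximity detection of H3K9 monomethylation, read after 10 min bead incubation in the dark. Reaction: 20 nM G9a, 500 nM biotin-H3K9 peptide, 20 uM SAM cofactor, 2 h, room temperature, following 15 min enzyme-compound preincubation.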
JMJD2A Tudor – inhibitors of human JMJD2A Tudor domain; O75164; AlphaScreen JMJD2A-Tudor / H3K4me3 peptide binding; actives 4.4% (n = 390,000); Potency, µM (top dose mostly 114 µM), usual class: inhibitors; note: nearly all actives have a fitted effect of over 50% in size
Sfp PPTase inh – Sfp phosphopantetheinyl transferase inhibition; Biochemical Sfp PPTase activity, qHTS; AID 1490; actives 3.5% (n = 310,000); Potency, µM, usual class: inhibitors; Q9F4F7;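 note: the enzyme is Sfp with the accession as filed and its product quenches rhodamine fluorescence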
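Reaction rates are the 30-min fluorescence difference (ex 525, em 598 nm) in wells containing 15 nM Sfp, 5 uM rhodamine-CoA and 12.5 uM BHQ-2-YbbR at pH 7.6 with 10 mM MgCl2.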
HP1b binding inh – inhibitors of HP1-beta chromodomain binding to methylated histone tails; P83916; actives 0.56% (n = 390,000); Potency, µM (doses to about 114 µM), actives largely listed as inhibitors; AlphaScreen HP1-beta / biotin-H3K9me3 peptide binding; note: nearly all actives have a fitted effect of over 70% in size
Target sequence (P83916 whole entry, looked up): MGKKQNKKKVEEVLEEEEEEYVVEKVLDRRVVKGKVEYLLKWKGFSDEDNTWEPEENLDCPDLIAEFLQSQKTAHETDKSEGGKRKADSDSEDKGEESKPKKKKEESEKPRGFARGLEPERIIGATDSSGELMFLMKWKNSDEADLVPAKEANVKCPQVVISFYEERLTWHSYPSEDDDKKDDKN
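Compound inhibition of the preformed complex between 50 nM HP1-beta and 50 nM biotinylated H3K9me3 peptide was read by AlphaScreen. Buffer was PBS pH 7.4 with 0.01% Tween-20. Incubations ran 30 min at room temperature, with 10 ug/mL donor/acceptor beads.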
BAZ2B inh – blocks human BAZ2B. Q9UIF8. AlphaScreen BAZ2B-H3K14Ac peptide displacement. Potency, µM (titrated, usually from 114 µM), usual class: inhibitors. actives 4.4% (n = 360,000). AID 504333; note: nearly all actives have a fitted effect of over 60% in size
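AlphaScreen displacement: compounds (up to 110uM) incubated 30 min at room temperature with a preformed 50 nM BAZ2B/50 nM biotinylated H3K14Ac peptide complex in PBS pH 7.4 with Tween-20. Donor and acceptor beads at 10 ug/mL final added, 20 min light-protected before reading.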
Of the large screens only hits and unclear results are named; the others gave an inactive call; ! = repeats disagree. Shown are actives, neighbours in structure and some others; about 12% of the full set was active somewhere. Calls come from the whole dose curve; as a rule, active = well fitted curve in the direction sought with a large enough effect; inconclusive = small, poorly fitted or top-dose-only effect, or another doubt; inactive = no such curve, though single readings can be large; an effect the other way counts as inactive or inconclusive.

NC(=O)c1ccc(Nc2ccc([N+](=O)[O-])cc2[N+](=O)[O-])cc1	G9a inh inconclusive
Cc1nc2c(C(=O)NCCc3ccccc3Cl)c[nH]n2c(=O)c1Cl	G9a inh 50.1µM
CCc1ccc(NC(=O)Cn2cnc3c(=O)n(C)c(=O)n(C)c32)cc1	G9a inh inconclusive
Cc1ccsc1/C=C(\C#N)C(=O)Nc1c(C)n(C)n(-c2ccccc2)c1=O	G9a inh inconclusive
N#CC1=C(N)C2=CCCC[C@H]2[C@H](c2ccc(Br)cc2)C1(C#N)C#N	G9a inh inconclusive, Sfp PPTase inh 7.1µM
CC1CCCC(C)N1C(=O)c1cc(-c2ccc3c(c2)OCO3)on1 (centres undefined)	none
CN(C)c1ccc(C(=O)c2ccccc2)cc1	none
COc1ccccc1N1CCN(Cc2ccc(O)c3ncccc23)CC1	G9a inh inconclusive, JMJD2A Tudor 13µM, BAZ2B inh 4.5µM
Cc1cc(C(=O)COC(=O)CC2Sc3ccccc3NC2=O)c(C)n1-c1ccc(Br)cc1 (centres undefined)	G9a inh 56µM
Cc1cc(C)c(OCC(=O)Nc2ccccc2N2CCCCC2)c(C)c1	none (no result: Sfp PPTase inh)
Cc1cccc(C)c1OCC(N)C(C)C (centres undefined)	G9a inh 3.8µM, BAZ2B inh 71µM (no result: Sfp PPTase inh)
Cc1ccc(COc2ccccc2C(=S)N2CCCC2)cc1	G9a inh 13µM, Sfp PPTase inh 25µM
CCCCCCCCCCOC(=O)Cn1c(COc2ccc(Cl)cc2)[n+](C)c2ccccc21	G9a inh inconclusive, Sfp PPTase inh 25.1µM
Cc1cc(N2CCN(C)CC2)nc(N2CCOCC2)n1	none
O=C(O)CSCc1cnn(-c2ccccc2)c1-n1cccc1	BAZ2B inh inconclusive
COc1cc(C(=O)OCC(=O)NCc2ccco2)cc(OC)c1OC	JMJD2A Tudor inconclusive, BAZ2B inh inconclusive
CCC(=O)c1ccc(OCC(=O)Nc2nc(-c3cccnc3)cs2)cc1	G9a inh 39.8µM, JMJD2A Tudor inconclusive (no result: Sfp PPTase inh)
Cc1csc(SCC(=O)c2ccc(S(=O)(=O)N3CCOCC3)cc2)n1	G9a inh 28µM, JMJD2A Tudor 56µM, Sfp PPTase inh inconclusive
CCOC(=O)c1c(NC(=O)COC(=O)c2cnc(C)cn2)sc(C(=O)N(C)C)c1C	none (no result: Sfp PPTase inh)
CCN(c1ccc(OC)cc1)S(=O)(=O)c1nnc(NC(=O)C2CCCCC2)s1	none
N#C[C@@H]1[C@@H]2C(=O)N(c3ccc4c(c3)OCCO4)C(=O)[C@@H]2C2c3ccccc3C=CN21 (some centres undefined)	G9a inh 7.94µM (no result: JMJD2A Tudor, HP1b binding inh)
Oc1ccc(Nc2nc(-c3ccc(O)cc3)cs2)cc1	G9a inh inconclusive, JMJD2A Tudor inconclusive, HP1b binding inh inconclusive, BAZ2B inh 28.2µM
O=[N+]([O-])c1cc(Br)cc(/C=N/n2cnnc2)c1O	G9a inh 32µM, BAZ2B inh inconclusive
COc1cc(Br)cc(C=Nc2cccc(C(F)(F)F)c2)c1O	none
CCCCNC(=O)CN(c1cc(C(F)(F)F)ccc1Cl)S(C)(=O)=O	none
CC1=CC(C)C2COC(c3ccc[n+](C)c3)C1C2C (centres undefined)	G9a inh 7.1µM
CC(C)(C)n1cnc2cc(NC(=O)c3cccs3)ccc21	G9a inh 40µM
COc1cccc(-c2nc(CCl)cs2)c1	G9a inh inconclusive
CCOc1c(Cl)cc(CNC(C)(C)CC(C)(C)C)cc1OC	none
COc1ccccc1C(CCN(Cc1ccccc1)C(C)=O)c1ccco1 (centres undefined)	Sfp PPTase inh 56µM, BAZ2B inh inconclusive
COC(=O)c1ccc(NC(=O)CN2CCN(CC#N)CC2)cc1	G9a inh 10µM, JMJD2A Tudor 2.24µM, Sfp PPTase inh inconclusive, HP1b binding inh 50.1µM, BAZ2B inh 39.8µM
C=CCSC1=C(C#N)C(c2ccccc2)CC(=O)N1 (centres undefined)	G9a inh 50.1µM
CCC(C(=O)NCc1cccc(C)c1)n1nc(C)c2c(C)n(-c3ccccc3)nc2c1=O (centres undefined)	none
ON=Cc1cccn1-c1ccccc1	BAZ2B inh 50µM
COc1ccc(N2CCN(C(=O)c3ccc(F)cc3)CC2)c([N+](=O)[O-])c1	BAZ2B inh inconclusive
C/C(=N/NC(=O)CN(c1ccccc1)S(=O)(=O)c1ccccc1)c1ccccc1O	JMJD2A Tudor inconclusive, BAZ2B inh 13µM (no result: G9a inh)
Cn1c(=O)c2nc(SCc3ccccc3)n(C)c2n(C)c1=O	none (no result: G9a inh, Sfp PPTase inh, BAZ2B inh)
Cc1occc1C(=O)N(C)Cc1nc(-c2ccc(Cl)cc2)no1	none
CCOC(=O)C1=C(O)c2ccccc2C(=O)/C1=C\c1ccc(C)cc1	G9a inh 2.5µM, JMJD2A Tudor 40µM, Sfp PPTase inh 11µM, HP1b binding inh 35µM, BAZ2B inh 20µM
Cc1nn2c(-c3cccc(NC(=O)c4ccccc4)c3)nnc2c2ccccc12	none (no result: Sfp PPTase inh)
CC(=O)N1CCCc2cc(S(=O)(=O)N3CCN(c4ccccn4)CC3)ccc21	none
CC(=O)Nc1ccc(C2C(=O)c3ccccc3C2=O)cc1	G9a inh 50µM
C=CCn1c(SCC(C)=O)nc2scc(-c3ccc(C)o3)c2c1=O	G9a inh 44.7µM, JMJD2A Tudor inconclusive, Sfp PPTase inh 50.1µM
COc1ccccc1C(=O)NNC(=O)c1ccccc1Br	none
COc1ccc(S(=O)(=O)Nc2nc3ccccc3nc2Nc2ccc3c(c2)OCO3)cc1	none (no result: JMJD2A Tudor, HP1b binding inh)
Cc1ccc(NC(=O)CN(C)C(=O)c2cc(-c3ccco3)nc3ccccc23)cc1	G9a inh 31.6µM, JMJD2A Tudor 20µM, HP1b binding inh 50.1µM, BAZ2B inh 44.7µM (no result: Sfp PPTase inh)
O=c1oc2ccccc2c2c1nnn2CCO	none (no result: G9a inh)
CCCN1C/C(=C/c2ccc3c(c2)OCO3)C(=O)/C(=C/c2ccc3c(c2)OCO3)C1	G9a inh inconclusive, JMJD2A Tudor 22µM, Sfp PPTase inh 40µM, HP1b binding inh inconclusive, BAZ2B inh 50µM
Clc1ccc(CSCCc2ccncc2)cc1	none
c1ccc(-c2cn(C[C@H]3CC[C@@H]([C@@H]4CC[C@H](Cn5cc(-c6ccccn6)nn5)O4)O3)nn2)nc1	G9a inh inconclusive, JMJD2A Tudor 3.2µM, BAZ2B inh 0.71µM
CCOC(=O)C1(CCCc2ccccc2)CCN(Cc2ccn[nH]2)CC1	G9a inh 50µM
O=C(NN1C(=O)C2C3C=CC([C@@H]2C1=O)C31CC1)c1ccccc1 (some centres undefined)	none
COc1cc(OC)cc(C(=O)NNC(=S)Nc2ccccc2OC)c1	G9a inh 40µM
Cc1cc2oc(=O)c(CC(=O)NCCc3ccccc3)c(C)c2c2occ(C(C)(C)C)c12	none (no result: Sfp PPTase inh)
N#Cc1ccc(C(=O)OCC(=O)N2CCOCC2)cc1	G9a inh 50µM
CSc1cccc(N2CC(C(=O)Nc3cccc(S(=O)(=O)N4CCCC4)c3)CC2=O)c1 (centres undefined)	G9a inh 11µM, JMJD2A Tudor inconclusive, BAZ2B inh inconclusive (no result: Sfp PPTase inh)
CCS(=O)(=O)N1CCC(C(=O)Oc2ccccc2Cl)CC1	none
COc1cc(OC)c(-c2nn3c(-c4n[nH]c5c4CCC5)nnc3s2)cc1OC	none (no result: G9a inh, Sfp PPTase inh, BAZ2B inh)
COc1ccc(/C=N/NC(=O)c2cccc([N+](=O)[O-])c2)cc1OS(=O)(=O)c1ccc(C)cc1	none
CC(=O)Nc1ccc(S(=O)(=O)N(CCCN2CCOCC2)Cc2cccs2)cc1	G9a inh 40µM, JMJD2A Tudor 45µM, BAZ2B inh 79µM
CCCCn1c(CCC(=O)O)nc2cc(S(=O)(=O)N(C)C)ccc21	none
CCOc1ccc(C2NC(=O)C(C#N)=C(S)N2c2ccc(C)cc2)cc1OC (centres undefined)	G9a inh inconclusive, Sfp PPTase inh 45µM
C=CCn1c(C)cc(C(=O)COC(=O)c2ccc(N)c([N+](=O)[O-])c2)c1C	G9a inh inconclusive, JMJD2A Tudor inconclusive, BAZ2B inh inconclusive

Screening results deposited in PubChem BioAssay by National Center for Advancing Translational Sciences (NCATS).
